# Rows were chosen to be rich in hits. Some 12% of all compounds tested hit in one or more screens of this group.
# Sfp inh: blocks B. subtilis Sfp PPTase activity | Q9F4F7 | Potency, µM, inactives show largest response in the series, negative = inhibition, hits mostly inhibitors | Biochemical Sfp PPTase activity, qHTS | 310,000 tested, 3.5% active | AID 1490;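 note: the enzyme is Sfp with the accession as filed and its product quenches rhodamine fluorescence; 0% = enzyme reaction without inhibitor and -100% = no enzyme wells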
#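 Sfp 15 nM + cpd, 15 min RT; start w/ rhodamine-CoA 5 uM, BHQ-2-YbbR 12.5 uM (final); 50 mM Hepes pH 7.6, 10 mM MgCl2, 0.01% NP-40, 0.01% BSA; read 525/598 nm at 0 and 30 min.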
# JMJD2A Tudor: JMJD2A Tudor domain (human) inhibition; AlphaScreen JMJD2A-Tudor / H3K4me3 peptide binding; Potency, µM (highest dose often 114 µM), inactives show top-dose activity change, negative = inhibition, usual class: inhibitors; 390,000 tested, 4.4% active; note: % is set by controls: 0 for no effect and ±100 for the full control effect; nearly all actives have a fitted effect of over 50% in size
# HP1b binding inh: inhibitors of HP1-beta chromodomain binding to methylated histone tails; 390,000 tested, 0.56% active; AlphaScreen HP1-beta / biotin-H3K9me3 peptide binding; Potency, µM (top dose mostly 114 µM), inactives show at the highest dose activity change, negative = inhibition, most hits filed as inhibitors; note: nearly all actives have a fitted effect of over 70% in size
#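 AlphaScreen: HP1-beta (50 nM) preformed 30 min with biotin-H3(1-18)K9me3 peptide (50 nM) in PBS pH 7.4, 0.01% Tween-20. Compound added for 30 min at RT, then streptavidin donor/nickel chelate acceptor beads (10 ug/mL) for 30 min.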
# G9a inh: inhibitors of human histone lysine methyltransferase G9a; G9a H3K9 monomethylation, AlphaScreen, 2 h; Potency, µM (top dose mostly 102 µM), for inactives: top-dose activity, negative = inhibition, usual class: inhibitors; Q96KQ7; 350,000 tested, 8.8% active; note: % is set by controls: 0 for no effect and ±100 for the full control effect; nearly all actives have a fitted effect of over 75% in size
#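 AlphaScreen detection with an anti-monomethyl H3K9 antibody quantified product after a 2 h room-temperature reaction containing 500 nM biotinylated H3K9 peptide, 20 µM SAM and 20 nM enzyme, which had been preincubated 15 min with compound.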
# BAZ2B inh: blocks human BAZ2B. 360,000 tested, 4.4% active. Potency, µM (doses to about 114 µM), for the others: at the highest dose activity change, negative = inhibition, hits mostly inhibitors. AlphaScreen BAZ2B-H3K14Ac peptide displacement; note: % is set by controls: 0 for no effect and ±100 for the full control effect; nearly all actives have a fitted effect of over 60% in size
# Target sequence (Q9UIF8 whole entry, looked up): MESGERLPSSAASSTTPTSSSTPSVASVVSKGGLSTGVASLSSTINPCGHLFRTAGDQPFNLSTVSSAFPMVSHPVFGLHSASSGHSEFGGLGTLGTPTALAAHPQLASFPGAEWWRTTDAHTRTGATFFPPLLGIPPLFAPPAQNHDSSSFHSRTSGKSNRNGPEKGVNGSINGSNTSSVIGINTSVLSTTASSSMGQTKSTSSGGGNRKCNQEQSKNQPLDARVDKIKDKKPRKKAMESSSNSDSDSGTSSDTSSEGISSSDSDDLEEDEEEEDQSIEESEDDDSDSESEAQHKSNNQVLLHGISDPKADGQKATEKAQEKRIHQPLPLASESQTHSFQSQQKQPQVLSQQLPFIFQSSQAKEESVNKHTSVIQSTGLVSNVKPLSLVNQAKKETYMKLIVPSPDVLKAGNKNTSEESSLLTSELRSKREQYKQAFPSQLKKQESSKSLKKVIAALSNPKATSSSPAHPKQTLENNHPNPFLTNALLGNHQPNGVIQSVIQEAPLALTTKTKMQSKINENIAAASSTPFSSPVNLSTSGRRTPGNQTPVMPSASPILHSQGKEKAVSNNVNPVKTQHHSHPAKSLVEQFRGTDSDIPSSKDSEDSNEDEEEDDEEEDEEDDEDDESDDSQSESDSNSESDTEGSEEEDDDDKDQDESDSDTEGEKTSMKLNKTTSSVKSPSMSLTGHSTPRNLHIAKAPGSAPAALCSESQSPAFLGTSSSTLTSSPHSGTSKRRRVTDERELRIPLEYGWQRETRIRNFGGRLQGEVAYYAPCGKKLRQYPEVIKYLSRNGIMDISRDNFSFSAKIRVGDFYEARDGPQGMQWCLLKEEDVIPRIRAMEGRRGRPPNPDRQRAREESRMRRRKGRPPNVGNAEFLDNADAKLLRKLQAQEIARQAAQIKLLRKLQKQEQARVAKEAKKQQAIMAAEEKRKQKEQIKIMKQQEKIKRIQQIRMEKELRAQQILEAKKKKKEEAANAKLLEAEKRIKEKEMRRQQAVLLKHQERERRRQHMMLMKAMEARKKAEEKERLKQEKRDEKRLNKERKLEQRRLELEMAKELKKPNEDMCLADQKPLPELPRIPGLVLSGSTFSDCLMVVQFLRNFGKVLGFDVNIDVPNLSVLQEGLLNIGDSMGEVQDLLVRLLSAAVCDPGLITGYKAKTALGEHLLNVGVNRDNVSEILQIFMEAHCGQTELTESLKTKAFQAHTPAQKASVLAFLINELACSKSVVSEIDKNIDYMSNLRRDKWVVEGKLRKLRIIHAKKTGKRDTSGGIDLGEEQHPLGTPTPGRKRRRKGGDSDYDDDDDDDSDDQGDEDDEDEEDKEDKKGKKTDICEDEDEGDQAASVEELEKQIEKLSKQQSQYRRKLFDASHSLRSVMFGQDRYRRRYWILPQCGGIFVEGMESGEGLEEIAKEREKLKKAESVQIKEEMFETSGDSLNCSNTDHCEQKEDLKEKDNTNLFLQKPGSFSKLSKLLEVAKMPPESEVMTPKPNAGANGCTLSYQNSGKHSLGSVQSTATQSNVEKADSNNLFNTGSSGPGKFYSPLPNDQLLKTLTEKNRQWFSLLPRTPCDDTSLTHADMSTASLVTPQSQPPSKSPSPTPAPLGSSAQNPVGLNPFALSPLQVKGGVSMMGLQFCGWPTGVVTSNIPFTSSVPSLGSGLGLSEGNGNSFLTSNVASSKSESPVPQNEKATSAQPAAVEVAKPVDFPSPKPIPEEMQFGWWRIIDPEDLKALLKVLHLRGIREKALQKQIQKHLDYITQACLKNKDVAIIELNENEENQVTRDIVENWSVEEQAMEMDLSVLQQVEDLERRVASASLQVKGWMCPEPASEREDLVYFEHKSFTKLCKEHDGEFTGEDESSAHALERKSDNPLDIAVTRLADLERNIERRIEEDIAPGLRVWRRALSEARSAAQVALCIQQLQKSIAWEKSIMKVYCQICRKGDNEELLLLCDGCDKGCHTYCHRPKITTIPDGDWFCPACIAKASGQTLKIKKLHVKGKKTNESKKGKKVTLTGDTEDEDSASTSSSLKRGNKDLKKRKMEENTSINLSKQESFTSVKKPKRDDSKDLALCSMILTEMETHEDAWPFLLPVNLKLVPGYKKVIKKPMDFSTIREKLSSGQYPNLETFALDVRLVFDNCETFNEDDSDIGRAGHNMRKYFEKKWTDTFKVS
#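 Protein-peptide AlphaScreen: BAZ2B 50 nM, b-H3K14Ac 50 nM, 1x PBS pH 7.4 + 0.01% Tween-20. Preincubation 30 min RT; cpd 30 min RT (top 110 uM); beads 20 min RT, light-protected.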
# * = called active by the depositor; ? = inconclusive; / = no result given; ! = a repeat was not active; [ ] = another dose, or the depositor's remark. Calls come from the whole dose curve; as a rule, active = well fitted curve in the direction sought with a large enough effect; inconclusive = small, poorly fitted or top-dose-only effect, or another doubt; inactive = no such curve, though single readings can be large; an effect the other way counts as inactive or inconclusive. Potency is the fitted concentration of half-maximal effect.
SMILES,Sfp inh,JMJD2A Tudor,HP1b binding inh,G9a inh,BAZ2B inh
COc1ccccc1NC(=O)c1c(NCc2sccc2C)sc2c1CCCCC2,/,45µM*,?,10µM*,32µM*
O=C(Cn1c(-c2cccs2)cc2ccccc21)N1CCN(c2ccc(F)cc2)CC1,/,-9%,20%,-4%[59 µM],-11%
Cc1cccc(NC(=O)CN2C(=O)c3cccnc3Oc3ccc(Cl)cc32)c1C,/,-9%,13%,-3%[59 µM],7%
CCNC(=S)N/N=C(\C)c1ccc(N2CCOCC2)cc1,-2%,-10%,-1%,-6%[59 µM],-32%
Cc1ccc(S(=O)(=O)NC(C)C(=O)Nc2cccc([N+](=O)[O-])c2)cc1 (centres undefined),18%,-15%,6%,?,-24%
COc1ccc(N2CCCC2)c(NC(=O)COc2ccccc2)c1,-19%,?,?,40µM*,?
Cc1ccc(NC(=O)CN(C)C2CCCCC2)cc1Cl,-29%,10µM*,?,/,?
Cc1sc2nc[nH]c(=O)c2c1-c1ccc(Cl)cc1,2%,-12%,28%,/,-2%
COc1ccc(CCN(C)S(=O)(=O)c2ccc(Cl)nc2)cc1OC,0%,-20%,31%,1%,/
COc1ccc(NS(=O)(=O)c2cccc(C(=O)N(C)Cc3ccc(SC)cc3)c2)cc1,/,?,21%,-12%[0.501 µM],-36%
COc1ccc(Br)cc1CN1CCN(C(=O)c2ccco2)CC1,?,7.1µM*,32µM*,10µM*,28µM*
O=C(NCC1CCCO1)c1cc(S(=O)(=O)N2CCCCC2)ccc1Cl (centres undefined),/,-8%,35%,8%[12.7 µM],56µM*
CCOc1ccc(NC(=O)Cn2nnc(-c3ccc(C(N)=O)cc3)n2)cc1S(=O)(=O)N1CCCC1,/,-23%,6%,79µM*,-7%
COCCNC(=O)CCn1c(=O)c2cc(OC)c(OC)cc2n(CC(=O)Nc2ccccc2C)c1=O,/,-17%,16%,0%[59 µM],4%
O=C(CSc1nc2ccsc2c(=O)n1CC1CCC(C(=O)O)CC1)c1ccc(Cl)cc1 (centres undefined),-17%,79µM*,-19%,56µM*,/
COc1ccc(NC(=O)c2c(NCc3sccc3C)sc3c2CCCCC3)c(OC)c1,/,?,-18%,11µM*,32µM*
O=c1c2ccccc2nc(SCc2ccccc2)n1CC1CCCO1 (centres undefined),-9%,7%[11.4 µM],158%,-12%[12.7 µM],44%
COc1ccc(N2CCN(C(=S)NC(=O)c3cccs3)CC2)c([N+](=O)[O-])c1,8%,50µM*,?,32µM*,?
COCCn1ccc2c(OCC(=O)Nc3cccc(C(F)(F)F)c3)cccc2c1=O,/,-1%,23%,-18%[59 µM],1%
Cc1ccc2c(=O)cc(C(=O)Nc3c(C)n(C)n(-c4ccccc4)c3=O)oc2c1C,/,1%,15%,-4%[59 µM],-8%
COc1ccccc1CNC(=O)CSc1nc(=O)[nH]c2c1CCC2,/,-2%,30%,3%[59 µM],1%
CC1(C)CC(=O)C(C=Nc2cccnc2/N=C/C2=C(O)CC(C)(C)CC2=O)=C(O)C1,20%,-10%,3%,?,0%
COc1ccc(NCc2ccccc2-c2nnc(-c3ccccc3)o2)cc1Cl,/,-11%,14%,-30%[59 µM],-10%
Cc1ccc(C(C)(C)C)c(OCCN2CCCC2)c1,-23%,4µM*,-15%,3.5µM*,50µM*
CCc1ccccc1NC(=O)c1cc(S(=O)(=O)N(C)C)ccc1N1CCCC1,19%,-7%,18%,10%,-5%
SMILES,Sfp inh,JMJD2A Tudor,HP1b binding inh,G9a inh,BAZ2B inh
CCc1c(C(C)S(=O)(=O)c2ccc(C)cc2)[nH]c(=O)n1-c1ccc(OC(F)(F)F)cc1 (centres undefined),0%,-23%,61%,10µM*,-22%
CC(=O)OCCOc1nc(NC(C)C)nc(NC(C)C)n1,15%,79µM*,10%,?,-2%
Cc1cc2cc(CNC(=O)Nc3ccccc3)ccc2n1C,11%,?,?,32µM*,4%
Cc1cccc(C(=O)N2CCCCC2CCN2CCCCC2)c1 (centres undefined),/,-16%,4%,-33%[59 µM],-17%
CCCN1CCCc2cc(CN(CCCN3CCOCC3)C(=O)Nc3ccc(CC)cc3)ccc21,/,?,?,13µM*,8.9µM*
N[C@@H](Cc1cnc[nH]1)C(=O)O,?,/,/,6µM*!,/
COCCn1c(=O)c(-c2ccccc2)nc2cnc(Oc3ccc(OC)cc3)nc21,8%,/,/,10%[0.501 µM],/
CCn1c(-c2ccc(S(=O)(=O)N3CCOCC3)cc2)csc1=Nc1ccc(C)c(Cl)c1,/,-16%,-1%,3%[12.7 µM],-6%
CN(C)c1ccc(/C=N\Nc2ccccn2)cc1,-6%,?,?,40µM*,25µM*
CC(OC(=O)c1ccccc1C(=O)N(C)c1ccccc1)C(=O)Nc1ccc(C(N)=O)cc1 (centres undefined),/,-10%,29%,1%[0.501 µM],10%
C[C@H](CO)N1C[C@H](C)[C@@H](CN(C)S(=O)(=O)c2ccccc2)Oc2ccc(NS(=O)(=O)c3cn(C)cn3)cc2C1=O,/,-27%,21%,/,/
c1ccc(CCC2Cc3ccccc3N2)cc1 (centres undefined),/,56µM*,-10%,-1%[0.501 µM],?
Cc1ccc(CNC(=O)CCCC(=O)Nc2cc(C)on2)cc1,14%,16µM*,?,/,-7%
CC(=O)OC1CC2C(C)(C)C(=O)C=C[C@]2(C)C2CC[C@@]3(C)C(c4ccoc4)OC(=O)C4O[C@@]43[C@]12C (some centres undefined),-9%,/,/,-29%[2.33 µM],/
O=C(Cn1cc(CN(Cc2ccccc2)Cc2ccccc2)nn1)Nc1cc(C(F)(F)F)ccc1Cl,/,-23%,/,/,/
Cc1cnc(NC(=O)CCNC(=O)c2ccccc2Cl)s1,4%,5%,40%,-5%,9%
Cc1nc2ccc(S(=O)(=O)Nc3cccc(-c4nc5cccnc5s4)c3C)cc2s1,-4%,-31%,-2%,50µM*,-34%
C=C(C)CCC(C)N1CCC(n2nccc2NC(=O)CCCc2ccccc2)CC1 (centres undefined),9%,-13%,14%,79µM*,-15%
C[C@@]12C(=O)OC(=O)[C@]1(C)[C@H]1CC[C@@H]2O1,-11%,/,/,13%[21.5 µM],/
CN1CCC2(CC1)N=C(c1ccc(F)cc1)C(=S)N2C(=O)c1ccccc1,50µM*,?,?,22µM*,9%
Cc1ccc(Cl)cc1NC(=O)c1ccc2snnc2c1,/,2%,38%,5%[59 µM],0%
CCOC(=O)N1CCC(NS(=O)(=O)c2ccc(C#N)cc2)CC1,12%,-11%,15%,17%,-17%

# Compound activity deposited in PubChem BioAssay by National Center for Advancing Translational Sciences (NCATS).
